# Assay results from PubChem BioAssay (EPA / NIEHS).
# “And” between values parts separate entries of the source, which are not always exact repeats. Identical values can stand only once. Inconclusive results are not listed. The source holds several records for some structures; these can differ, active in one and inactive in another. The source made the active and inactive calls. How the source made its calls: active means hit-call score of the fitted dose curve at least 0.9, where 1 is the maximum; inconclusive means response in the unintended direction; inactive means score below 0.9.
# Assay: ATG_XTT_Cytotoxicity: Cytotoxicity Assessment in the Attagene TRANS-FACTORIAL HepG2 Assay (AID 2283584)
# Outline: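 HepG2 cells transiently transfected with GAL4-UAS multiple reporter units, dosed 24 h; cytotoxicity read by XTT as loss of signal versus DMSO baseline.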
row,Compound,outcome
1,O=C(O)CCCCCCCCCCC(=O)O,inactive
2,Cc1c(Cl)c(=O)oc2cc(O)ccc12,inactive
3,O=C1c2ccccc2C(=O)N1SC1CCCCC1,inactive
4,c1ccc2c(c1)c1cccc3ccc4cccc2c4c31,inactive
5,CC1(C)[C@@H]2CC[C@@]1(C)[C@H](O)C2,inactive
6,CCCC(=O)OCCC(C)CCC=C(C)C (stereo not drawn),inactive
7,CC1COc2ccccc2N1C(=O)C(Cl)Cl (stereo not drawn),inactive
8,Cc1ccc(C(C)C)cc1O,inactive
9,C=C(C)C(=O)OCc1ccccc1,inactive
10,O=C(Cl)c1cccc(C(=O)Cl)c1,inactive
11,O=C[C@H](O)[C@H](O)[C@H](O)CO,inactive
12,Cc1ccc(C=O)cc1,inactive
13,Cc1cccc(C)c1C,inactive
14,OCc1cccnc1,inactive
15,CCCCC/C=C/C=C/C=O,inactive
16,O=c1oc(=O)c2cc3c(=O)oc(=O)c3cc12,inactive
17,CSc1nnc(C(C)(C)C)c(=O)[nH]1,inactive
18,CCn1c2ccccc2c2cc(N)ccc21,inactive

row,Compound,outcome
1,O=CCCc1ccccc1,inactive
2,CN1Cc2c(N)cccc2C(c2ccccc2)C1 (stereo not drawn),inactive
3,CNCCCC12CCC(c3ccccc31)c1ccccc12,inactive
4,CC(CN1c2ccccc2Sc2ccccc21)N(C)C (stereo not drawn),inactive
5,C=C(C)C(=O)Nc1ccc(Cl)c(Cl)c1,inactive
6,CCCC[n+]1ccccc1,inactive
7,Cc1ccc(O)c(C(C)(C)C)c1,inactive
8,CC(CCO)CCCC(C)(C)O (stereo not drawn),inactive
9,O=C(COc1ccc(Cl)cc1)N1CCN(Cc2ccc3c(c2)OCO3)CC1,inactive
10,CC(=O)OCCOC(C)=O,inactive
11,Cc1ccc(C(=O)O)o1,inactive
12,O=C1NC(=O)c2ccccc21,inactive
13,Nc1nc2ccc([N+](=O)[O-])cc2s1,inactive
14,CC(C)(C)c1cc(CCC(=O)NN)cc(C(C)(C)C)c1O,inactive
15,Nc1cc([N+](=O)[O-])ccc1Cl,inactive
16,O=C1OC2(c3cc(Br)c(O)c(Br)c3Oc3c2cc(Br)c(O)c3Br)c2c(Cl)c(Cl)c(Cl)c(Cl)c21,inactive
17,Clc1sc(Cl)c(Cl)c1Cl,inactive
18,O=[N+]([O-])c1ccc(C=Cc2ccc([N+](=O)[O-])cc2S(=O)(=O)O)c(S(=O)(=O)O)c1,inactive

# Assay: TOX21_p53_BLA_p2_viability: Viability Assessment in the Tox21 HCT-116 p53 Agonism Beta-lactamase Assay, Phase 2 (AID 2283591);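 further: compound exposure lasted 16 h at 37 °C; actives lower the ATP signal meaning cytotoxicity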
# Outline: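 HCT-116 p53-bla cells (4000/well) rested 5 h at 37C, then received compounds in DMSO (217-fold dilution) for 16 h at 37C, 5% CO2. After the CCF4 read, CellTiter-Glo was added; ATP luminescence was read after 30 min at room temperature.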
Compound,AC50,outcome
O=C1c2ccccc2C(=O)N1SC1CCCCC1,61.2 µM (active),inactive
c1ccc2c(c1)c1cccc3ccc4cccc2c4c31,,inactive
CC1(C)[C@@H]2CC[C@@]1(C)[C@H](O)C2,,inactive
O=C(Cl)c1cccc(C(=O)Cl)c1,,inactive
CCCCC/C=C/C=C/C=O,62.9 µM (active),inactive
CCn1c2ccccc2c2cc(N)ccc21,,inactive
CNCCCC12CCC(c3ccccc31)c1ccccc12,64.5 µM (active),inactive
CC(CN1c2ccccc2Sc2ccccc21)N(C)C (stereo not drawn),38.9 µM (active),
C=C(C)C(=O)Nc1ccc(Cl)c(Cl)c1,,inactive
Cc1ccc(O)c(C(C)(C)C)c1,44.8 µM (active),inactive
CC(=O)OCCOC(C)=O,,inactive
CC(C)(C)c1cc(CCC(=O)NN)cc(C(C)(C)C)c1O,,inactive
O=C1OC2(c3cc(Br)c(O)c(Br)c3Oc3c2cc(Br)c(O)c3Br)c2c(Cl)c(Cl)c(Cl)c(Cl)c21,46.2 µM (active) and 19.8 µM (active),
